# Experimental data published in PubChem BioAssay (NCATS).
# Records with an inconclusive call do not appear. The source made the active and inactive calls. Calls come from the whole dose curve; as a rule, active = well fitted cell-killing curve with a large enough effect; inconclusive = small, poorly fitted or top-dose-only effect; inactive = no such curve, though single readings can be large or run the other way. Non-standard residues stand in square brackets, D forms with d. Residues, ends and D or L forms follow the SMILES beside them. *: point of attachment. Nva = CCC[C@H](N)C(=O)O; Cbz = O=C(OCc1ccccc1)*
# Assay: qHTS of pediatric cancer cell lines to identify multiple opportunities for drug repurposing: Confirmatory screen for U-2 OS cells (AID 1347122); note: nearly all actives have a fitted effect of over 65% in size
# Conditions: U-2 OS osteosarcoma cell viability; series mostly up to 45.9 µM; activity change, negative = cytotoxicity: at the top concentration
# Text: Drug repurposing or repositioning has been offered as a strategy for drug development in oncology programs. This approach has special potential for childhood cancers and other rare or orphan diseases, where the expected return on new drug development has been a disincentive to pharmaceuticals.
# In this project we exploit the poly-pharmacology of drugs to discover new indications via phenotypic screening of a panel of 19 well-characterized cell lines derived from solid tumors seen in children and adolescents. The goal is to identify approved drugs with previously unrecognized anticancer properties that has the potential to reveal new mechanisms and biological processes involved in carcinogenesis or drug resistance. We employed a titration-based paradigm (quantitative high-throughput screening or qHTS), where all compounds were tested at multiple concentrations for their effect on cell viability. Concentration-response curves (CRCs) were derived directly from the primary screen, and both potency and efficacy values were used to identify compounds with robust bioactivity profiles. We screened the NIH Chemical Genomics Center (NCGC) Pharmaceutical Collection (NPC) and Mechanism Interrogation Plate (MIPE) small molecule collections of approved and investigational compounds against these cell lines; and measured metabolically active cells after 48 hours of compound treatment as a proxy for cell viability.
# Assay Submitter: Nathalia J. Martinez, National Center for Advancing Translational Sciences, National Institutes of Health, Rockville, MD, USA; email: natalia.martinez@nih.gov
# [1] Shen, M et al. Quantitative high-throughput phenotypic screening of pediatric cancer cell lines identifies multiple opportunities for drug repurposing. Oncotarget 2017 Dec 19;9(4):4758-4772. PMID 29435139.
# The cells were obtained from University of North Carolina (UNC), Pediatric Preclinical Testing Program (PPT), and Coriell Institute (CI).
# qHTS cell viability assay:
# Cells were assayed in growth media at a density of 500-1,000 cells/well. Five microliters of cells were dispensed into 1,536-well, white, solid-bottom, TC-treated plates (Greiner Bio One) using a multidrop dispenser and incubated at 37 degrees C, 5% CO2, under a humidified atmosphere for 5 hours. Twenty-three nanoliters of compounds and controls (neutral control DMSO or positive control bortezomib at final concentration of 2.3 µM) were subsequently transferred by Kalypsys pintool. For primary screens, the MIPE collection was tested at 11-point dilutions (final concentrations range from 0.78 nM to 46 µM) and the NPC collection at 8-point dilutions (final concentrations range from 0.59 nM to 46 µM). Compounds tested in follow-up screens were assayed at 11-point dilutions. Cells were incubated for 48 hours, followed by addition of 3 µL of CellTiter-Glo (Promega). After a 15 min incubation at room temperature, samples were analyzed for luminescence intensity using a ViewLux High-throughput CCD imager equipped with clear filters.
# Potency is the fitted concentration of half-maximal effect.
SMILES,Potency,outcome,"activity change, negative = cytotoxicity"
CC(C)C[C@@H](C=O)NC(=O)[C@H](CC(C)C)NC(=O)[C@H](CC(C)C)NC(=O)OCc1ccccc1 (Cbz-Leu-Leu-Leu-aldehyde),2.08 µM (active),–,–
COC1=C2C[C@@H](C)C[C@H](OC)[C@@H](O)[C@@H](C)C=C(C)[C@H](OC(N)=O)[C@@H](OC)C=CC=C(C)C(=O)NC(=CC1=O)C2=O,1.04 µM (active),–,–
O=C(C=Cc1ccc(CN(CCO)CCc2c[nH]c3ccccc23)cc1)NO,0.165 µM (active),–,–
COc1cc(OC)c(C=CS(=O)(=O)Cc2ccc(OC)c(NCC(=O)O)c2)c(OC)c1,0.293 µM (active),–,–
CNC(=O)c1cccc(-c2ccc3c(N4CCOC[C@H]4C)nc(N4CCOC[C@H]4C)nc3n2)c1,0.261 µM (active),–,–
O=S(=O)(O)CCSSCCS(=O)(=O)O,–,inactive,–
Nc1ncn([C@@H]2O[C@H](CO)[C@@H](O)[C@@H]2O)c(=O)n1,8.27 µM (active),–,–
C[C@H](NCc1ccc2c(c1)nc(NC(=O)c1ccc(-c3cn[nH]c3)s1)n2CCc1ccccc1)C(C)(C)C,1.17 µM (active),–,–
Cc1nc(NC(=O)N2CCC[C@@H]2C(N)=O)sc1-c1ccnc(C(C)(C)C(F)(F)F)c1,14.7 µM (active),–,–
COc1ccc2c(c1OC)C(=O)OC2[C@H]1c2c(cc3c(c2OC)OCO3)CCN1C (stereo not given in full),–,–,3.6% (inactive)
COc1ccc(C=Cc2cc(OC)c(OC)c(OC)c2)cc1NC(=O)[C@H](N)CO,0.117 µM (active),–,–
Cn1cc(-c2cnn3c(N)c(Br)c([C@H]4CCCNC4)nc23)cn1,2.93 µM (active),–,–
Cc1cc(Nc2ncc3c(n2)N(C)C(=O)N(c2cc(NC(=O)c4cccc(C(F)(F)F)c4)ccc2C)C3)n(C)n1,0.369 µM (active),–,–
CCC[C@@H](C=O)NC(=O)[C@H](CC(C)C)NC(=O)[C@H](CC(C)C)NC(=O)OCc1ccccc1 (Cbz-Leu-Leu-[Nva]-aldehyde),2.61 µM (active),–,–
NC(=O)Nc1sc(-c2ccc(F)cc2)cc1C(N)=O,14.7 µM (active),–,–
CCC(C(=O)O)C1CCC(C)C(C(C)C(O)C(C)C(=O)C(CC)C2OC3(C=CC(O)[C@@]4(CC[C@](C)(C5CC[C@@](O)(CC)C(C)O5)O4)O3)C(C)CC2C)O1 (stereo not given in full),7.37 µM (active),–,–
CC(C)N1[N]C(=C2C=c3cc(O)ccc3=N2)c2c(N)ncnc21,2.33 µM (active),–,–
C=Cc1c(C)c2cc3nc(cc4[nH]c(cc5nc(cc1[nH]2)C(C)=C5CCC(=O)O)c(CCC(=O)OC)c4C)[C@@]1(C)C3=CC=C(C(=O)OC)[C@H]1C(=O)OC,–,–,-13.2% (inactive)
O=C(O)C[C@H](O)C[C@H](O)C=Cc1c(C2CC2)nc2ccccc2c1-c1ccc(F)cc1,1.65 µM (active),–,–
O=C(Nc1cc2cc[nH]c2cn1)c1ccccc1,–,–,-63.1% (inactive)

SMILES,Potency,outcome,"activity change, negative = cytotoxicity"
CCS(=O)(=O)Nc1ccc2[nH]c(O)c(C(=Nc3ccc(CN4CCCCC4)cc3)c3ccccc3)c2c1,0.522 µM (active),–,–
CO[C@@H]1[C@@H](O)[C@H](O)[C@@H](n2c3c(Cl)cccc3c3c4c(c5c6cccc(Cl)c6[nH]c5c32)C(=O)NC4=O)O[C@@H]1CO,4.14 µM (active),–,–
C=CC(=O)N1CCc2ccc(-n3c(=O)ccc4cnc5ccc(-c6cnn(C)c6)cc5c43)cc21,5.22 µM (active),–,–
CC1(C)O[C@@H]2C[C@H]3[C@@H]4CCC5=CC(=O)C=C[C@]5(C)[C@@H]4[C@@H](O)C[C@]3(C)[C@]2(C(=O)CO)O1,–,inactive,–
CC[C@]12C=CCN3CC[C@@]4(c5cc([C@@]6(C(=O)OC)C[C@H]7C[C@@H](C(C)(F)F)CN(Cc8c6[nH]c6ccccc86)C7)c(OC)cc5N(C)[C@H]4[C@@](O)(C(=O)OC)[C@H]1OC(C)=O)[C@@H]32,–,–,29.2% (inactive)
CCC(C=C[C@@H]1OC(=O)C=C[C@H]1C)=C[C@H](C)CC=CC(C)=C[C@@H](C)C(=O)[C@@H](C)[C@H](O)[C@@H](C)CC(C)=CC(=O)O,0.0091 µM (active),–,–
C[N+](C)([O-])CCNc1ccc(NCC[N+](C)(C)[O-])c2c1C(=O)c1c(O)ccc(O)c1C2=O,–,–,-4.68% (inactive)
O=C(C=CC=Cc1ccc2c(c1)OCO2)N1CCCCC1,–,–,14.9% (inactive)
CCc1cc(C(C)=NOCc2ccc(C3CCCCC3)c(C(F)(F)F)c2)ccc1CN1CC(C(=O)O)C1,–,–,-24.7% (inactive)
C[C@@]12C(=O)OC(=O)[C@@]1(C)C1CCC2O1,1.85 µM (active),–,–
CCCCC(=O)O[C@]1(C(=O)CO)[C@@H](C)C[C@H]2[C@@H]3CCC4=CC(=O)C=C[C@]4(C)[C@@]3(F)[C@@H](O)C[C@@]21C,–,inactive,–
COc1ccc(C(C)=O)c(O)c1,–,inactive,–
Oc1ccc(-c2ccc(-c3cc(Nc4cccc(CNC5CC5)c4)n[nH]3)cc2)c(O)c1,5.22 µM (active),–,–
O=C1NCCc2[nH]c(-c3ccncc3)cc21,2.93 µM (active),–,–
CC(C)(O)Cn1c(NC(=O)c2ccc(-c3cn[nH]c3)s2)nc2cc(CN3CCOCC3)ccc21,1.17 µM (active),–,–
CC[C@@]1([C@@H]2O[C@@H]([C@H]3O[C@@](O)(CO)[C@H](C)C[C@H]3C)C[C@H]2C)CC[C@H]([C@]2(C)CC[C@]3(C[C@H](O)[C@@H](C)[C@@H]([C@@H](C)[C@@H](OC)[C@H](C)C(=O)O)O3)O2)O1,2.57 µM (active),–,–
FC(F)c1nc2ccccc2n1-c1nc(N2CCOCC2)nc(N2CCOCC2)n1,4.65 µM (active),–,–
Nc1nc2c(c(=O)[nH]1)N(C=O)[C@H](CNc1ccc(C(=O)N[C@@H](CCC(=O)O)C(=O)O)cc1)CN2,–,–,16.6% (inactive)
O=C(C=CC#Cc1cccc(NS(=O)(=O)c2ccccc2)c1)NO,0.928 µM (active),–,–
Cn1cc(CNCC2CCN(c3ncc(C(=O)NO)cn3)CC2)c2ccccc21,0.208 µM (active),–,–
